Experiment [1] has as its system Plasmodium falciparum Sir2 (PF13_0152, Sir2A). In words: Plasmodium falciparum Sir2A binding compounds – biochemical, small-molecule microarray, 635 nm fluorescence, primary screen (AID 1098).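 Further: score merges spot fluorescence intensity with its signal-to-noise ratio.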 Conditions: fluorescence 635 nm, higher = more signal.
Experiment [2] is described as follows: probe aDKK1 binding to arrayed compounds – biochemical, biotinylated probe, 635/667 nm fluorescence, primary screen (AID 1099).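 Further: score merges 667nm spot fluorescence with signal to noise across triplicate slides.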 Conditions: small-molecule microarray, higher = more signal.
Experiment [3] in a line: probe aCHRDL2 binding to arrayed compounds – biochemical, biotinylated probe, 635/667 nm fluorescence, primary screen (AID 1100). The conditions noted are these: small-molecule microarray, higher = more signal.
Experiment [4] can be described thus: change in splice reporter luminescence, either direction, cell-based, HEK293, spliceosome inhibition project, primary screen (AID 1101).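 Further: HEK293 cells carrying a splicing-competent luciferase reporter gene; test concentration not given here.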 Conditions: HEK293 splicing luciferase reporter, 24 h, higher = more signal, called active from +8 up or from −8 down. (Reporter assays use an easily measured gene product as a stand-in for the process of interest.)
Experiment [5] deals with Fibroblast growth factor 10 (Homo sapiens) (UniProt O15520). Nature of the experiment: compounds binding fibroblast growth factor 10 – biochemical, small-molecule microarray, 635 nm fluorescence, primary screen (AID 1102). The conditions noted are these: FGF10 binding, fluorescence 635 nm, higher = more signal.
Chain of Fibroblast growth factor 10 (Homo sapiens) (O15520 whole entry, looked up): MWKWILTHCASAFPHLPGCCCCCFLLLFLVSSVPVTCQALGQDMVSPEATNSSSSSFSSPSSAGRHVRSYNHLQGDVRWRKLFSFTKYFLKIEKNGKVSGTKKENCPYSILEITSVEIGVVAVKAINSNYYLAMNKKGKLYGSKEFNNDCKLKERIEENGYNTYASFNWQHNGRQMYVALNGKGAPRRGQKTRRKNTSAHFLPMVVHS
Experiment [6] concerns glycogen synthase kinase-3 (GSK3A per assay name; protocol says GSK3B). Nature of the experiment: compounds binding glycogen synthase kinase-3 – biochemical, small-molecule microarray, 635 nm fluorescence, GSK3A, primary screen (AID 1103). Further: the record names both GSK3A and GSK3B. Conditions: fluorescence 635 nm, higher = more signal.
Experiment [7] addresses Epidermal growth factor receptor (Homo sapiens) (UniProt P00533). In words: compounds binding epidermal growth factor receptor – biochemical, small-molecule microarray, 635 nm fluorescence, primary screen (AID 1104).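 Further: score merges 667 nm emission intensity with spot signal to noise over triplicate slides.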 The conditions noted are these: EGFR binding, higher = more signal.
For experiment [8], the target named is Follistatin-related protein 3 (Homo sapiens) (UniProt O95633). Nature of the experiment: compounds binding follistatin-related protein 3 – biochemical, small-molecule microarray, 635 nm fluorescence, primary screen (AID 1105).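 Further: score merges emission near 667 nm and signal to noise per printed spot across three slides.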 Conditions: FSTL3 binding, higher = more signal.
Chain of Follistatin-related protein 3 (Homo sapiens) (O95633 whole entry, looked up): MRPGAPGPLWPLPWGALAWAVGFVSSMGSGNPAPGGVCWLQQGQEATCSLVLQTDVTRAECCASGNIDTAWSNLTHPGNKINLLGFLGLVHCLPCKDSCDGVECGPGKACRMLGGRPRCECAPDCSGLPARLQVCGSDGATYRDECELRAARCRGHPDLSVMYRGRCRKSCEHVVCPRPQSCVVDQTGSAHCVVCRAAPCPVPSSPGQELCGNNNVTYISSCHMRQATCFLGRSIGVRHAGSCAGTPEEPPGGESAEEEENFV
The target in experiment [9] is Dickkopf-related protein 1 (Homo sapiens) (UniProt O94907). In words: small molecules binding DKK1 protein – biochemical, small-molecule microarray, 635 nm fluorescence scan, primary screen (AID 1106).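 Further: score merges emission near 667 nm with signal to noise over three replicate slides.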 The conditions noted are these: higher = more signal.
Chain of Dickkopf-related protein 1 (Homo sapiens) (O94907 whole entry, looked up): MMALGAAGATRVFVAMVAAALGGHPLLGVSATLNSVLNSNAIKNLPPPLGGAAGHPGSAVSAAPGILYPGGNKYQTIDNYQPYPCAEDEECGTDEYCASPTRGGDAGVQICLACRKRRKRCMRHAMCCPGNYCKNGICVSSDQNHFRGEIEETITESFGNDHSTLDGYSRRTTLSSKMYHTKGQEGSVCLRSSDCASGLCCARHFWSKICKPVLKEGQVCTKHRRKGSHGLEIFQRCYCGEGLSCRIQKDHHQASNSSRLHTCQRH
Experiment [10] deals with Inhibin beta A chain (activin A). In words: small molecules binding activin A – biochemical, small-molecule microarray, 635 nm fluorescence scan, primary screen (AID 1107).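 Further: mouse activin A protein probed at 4.33 µg/mL on printed slides; score merges bound-protein fluorescence near 667 nm with spot signal-to-noise.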 Conditions: INHBA, higher = more signal.
Experiment [11] concerns Human papillomavirus type 1a protein E7 (residues 44-93). In words: small molecules binding HPV E7 44-93 – biochemical, small-molecule microarray, residues 44-93, 635 nm fluorescence, primary screen (AID 1108).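 Further: E7 fragment applied at 1 µg/mL in TBST for 1 h at 4 C; score combines spot fluorescence with its signal to noise ratio.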 The conditions noted are these: fluorescence 635 nm, higher = more signal.
Experiment [12] is described as follows: hepatitis C replication reporter changes, two-sided – Huh7 cells, luciferase reporter, HCV replication inhibitor project, primary screen (AID 1109).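 Further: huh7 hepatoma cells harbouring a luciferase neomycin HCV replicon reporter; luciferase luminescence as measure of HCV replicon replication; test concentration not given here.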 The conditions noted are these: Huh7 HCV replicon luciferase reporter, 48 h; higher = more signal.
Experiment [13] concerns the target Left-right determination factor 2 (Homo sapiens) (UniProt O00292). In words: small molecules binding LEFTY2 protein – biochemical, small-molecule microarray, 635 nm fluorescence scan, primary screen (AID 1110). Conditions: higher = more signal.
In experiment [14] the target is Calmodulin-1 (Homo sapiens) (UniProt P0DP23). In words: small molecules binding calmodulin-1 with EGTA – biochemical, small-molecule microarray, Cy5-labelled CALM1, profiling panel (AID 1111).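 Further: labelled calmodulin applied in Tris saline Tween buffer holding calcium plus EGTA and DTT.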 The conditions noted are these: Cy5-CALM1 binding fluorescence, higher = more signal.
For experiment [15] the target is unchanged. In words: small molecules binding Ca-loaded calmodulin-1 – biochemical, small-molecule microarray, Cy5-labelled CALM1, plus calcium, artefact control for SMM control-protein annotation, profiling panel (AID 1112).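 Further: score merges spot fluorescence with signal to noise from triplicate slides.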 The conditions noted are these: Cy5-CALM1 binding fluorescence, higher = more signal.
Experiment [16] can be described thus: probe aWnt5a binding to arrayed compounds – biochemical, biotinylated probe, 635/667 nm fluorescence, primary screen (AID 1113).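 Further: score merges 667 nm fluorescence intensity with signal-to-noise per printed feature.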 The conditions noted are these: small-molecule microarray, higher = more signal.
Experiment [17] is described as follows: probe aShh binding to arrayed compounds – biochemical, biotinylated probe, 635/667 nm fluorescence, primary screen (AID 1114).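 Further: probe is biotin-labelled aShh protein from a stem cell growth factor screen; measures binding of labelled protein to compounds printed on the slide; score merges feature fluorescence at 667 nm with signal-to-noise.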 Conditions: small-molecule microarray, higher = more signal.
Experiment [18] can be described thus: probe aNog binding to arrayed compounds – biochemical, biotinylated probe, 635/667 nm fluorescence, primary screen (AID 1115).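 Further: probe is biotinylated aNog protein used at 0.15 µg/mL for 1 h at 4 C; z-score combines 667 nm fluorescence of each spot with its signal to noise.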 Conditions: small-molecule microarray, higher = more signal.
The target in experiment [19] is Torsin-1A-interacting protein 1 (Homo sapiens) (UniProt Q5JTV8). In words: compound microarray binding of lysate hLAP1 – cell lysate, small-molecule microarray, COS7 lysate, 635/667 nm fluorescence, primary screen (AID 1116). The conditions noted are these: 635 nm fluorescence, higher = more signal.
Chain of Torsin-1A-interacting protein 1 (Homo sapiens) (Q5JTV8 whole entry, looked up): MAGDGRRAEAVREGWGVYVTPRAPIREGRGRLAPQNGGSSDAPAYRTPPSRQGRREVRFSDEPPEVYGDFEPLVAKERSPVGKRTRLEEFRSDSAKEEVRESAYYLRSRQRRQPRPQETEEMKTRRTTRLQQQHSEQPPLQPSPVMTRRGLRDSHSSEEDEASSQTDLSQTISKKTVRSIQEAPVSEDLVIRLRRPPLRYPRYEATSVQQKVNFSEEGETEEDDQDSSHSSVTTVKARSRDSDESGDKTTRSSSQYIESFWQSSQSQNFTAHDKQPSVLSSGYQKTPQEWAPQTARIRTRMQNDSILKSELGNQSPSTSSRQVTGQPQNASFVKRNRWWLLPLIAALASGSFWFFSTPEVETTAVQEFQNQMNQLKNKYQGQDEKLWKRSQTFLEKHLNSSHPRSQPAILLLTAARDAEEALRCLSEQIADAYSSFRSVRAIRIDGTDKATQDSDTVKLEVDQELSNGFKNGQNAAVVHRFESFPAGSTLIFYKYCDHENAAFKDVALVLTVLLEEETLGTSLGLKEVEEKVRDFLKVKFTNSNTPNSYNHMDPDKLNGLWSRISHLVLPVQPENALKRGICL
The target of experiment [20] is Alpha-bungarotoxin (Bungarus multicinctus) (UniProt P60615). Nature of the experiment: compounds binding labelled alpha-BTX control protein – biochemical, small-molecule microarray, Alexa647 label, 635/667 nm fluorescence, artefact control for SMM control protein annotation, profiling panel (AID 1117). The conditions noted are these: alpha-BTX-A647 binding fluorescence, higher = more signal.
Chain of Alpha-bungarotoxin (Bungarus multicinctus) (P60615 whole entry, looked up): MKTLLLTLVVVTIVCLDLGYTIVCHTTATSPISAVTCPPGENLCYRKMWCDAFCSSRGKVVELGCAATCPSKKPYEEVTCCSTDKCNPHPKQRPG

The source made the active and inactive calls.

Chain of Left-right determination factor 2 (Homo sapiens) (O00292 whole entry, looked up): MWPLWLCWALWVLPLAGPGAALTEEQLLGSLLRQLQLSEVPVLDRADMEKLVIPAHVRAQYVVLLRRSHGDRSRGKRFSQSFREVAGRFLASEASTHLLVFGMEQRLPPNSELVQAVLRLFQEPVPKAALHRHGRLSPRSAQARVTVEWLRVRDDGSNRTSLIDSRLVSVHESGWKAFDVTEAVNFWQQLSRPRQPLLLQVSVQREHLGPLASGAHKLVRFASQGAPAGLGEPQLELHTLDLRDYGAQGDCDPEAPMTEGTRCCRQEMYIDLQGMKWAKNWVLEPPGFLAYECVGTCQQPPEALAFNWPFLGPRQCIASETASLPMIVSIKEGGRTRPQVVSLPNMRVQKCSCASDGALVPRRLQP
Chain of Epidermal growth factor receptor (Homo sapiens) (P00533 whole entry, looked up): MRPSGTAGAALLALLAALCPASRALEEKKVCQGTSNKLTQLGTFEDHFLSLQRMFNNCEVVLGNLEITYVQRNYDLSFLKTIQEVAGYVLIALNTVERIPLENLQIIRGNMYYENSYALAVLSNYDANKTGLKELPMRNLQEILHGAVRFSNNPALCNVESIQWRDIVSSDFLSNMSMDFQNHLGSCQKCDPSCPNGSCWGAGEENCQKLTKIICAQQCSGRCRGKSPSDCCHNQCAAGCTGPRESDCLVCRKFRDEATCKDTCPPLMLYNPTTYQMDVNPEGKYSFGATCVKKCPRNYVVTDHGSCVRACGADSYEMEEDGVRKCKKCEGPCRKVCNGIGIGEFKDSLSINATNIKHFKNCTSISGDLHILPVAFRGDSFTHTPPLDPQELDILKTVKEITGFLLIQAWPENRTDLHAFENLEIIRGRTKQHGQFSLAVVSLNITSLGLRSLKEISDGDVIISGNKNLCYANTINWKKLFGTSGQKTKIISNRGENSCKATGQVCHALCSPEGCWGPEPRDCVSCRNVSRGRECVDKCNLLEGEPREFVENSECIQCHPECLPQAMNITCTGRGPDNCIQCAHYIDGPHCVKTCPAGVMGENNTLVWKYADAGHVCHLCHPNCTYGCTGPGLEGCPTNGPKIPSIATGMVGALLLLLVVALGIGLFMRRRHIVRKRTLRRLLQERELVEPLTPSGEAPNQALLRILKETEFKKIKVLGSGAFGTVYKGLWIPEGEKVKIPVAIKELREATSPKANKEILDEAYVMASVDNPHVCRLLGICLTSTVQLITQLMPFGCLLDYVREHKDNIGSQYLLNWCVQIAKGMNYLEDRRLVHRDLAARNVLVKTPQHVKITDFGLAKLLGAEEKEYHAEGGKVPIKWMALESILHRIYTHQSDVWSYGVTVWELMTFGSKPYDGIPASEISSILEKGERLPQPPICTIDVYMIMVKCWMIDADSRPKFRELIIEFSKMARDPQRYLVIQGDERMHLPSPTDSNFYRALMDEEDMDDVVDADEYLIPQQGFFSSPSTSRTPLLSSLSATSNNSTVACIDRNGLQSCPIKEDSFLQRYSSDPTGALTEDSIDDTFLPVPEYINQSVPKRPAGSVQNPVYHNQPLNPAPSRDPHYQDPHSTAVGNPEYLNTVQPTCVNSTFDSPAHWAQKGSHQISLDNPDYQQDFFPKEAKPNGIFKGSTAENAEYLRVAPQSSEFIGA

As for `COCC(=C=CC[C@@H](O)c1ccccc1OCCO)CCO`, the composite z-score in experiment [1] was 0.718; in experiment [2], 0.117; in experiment [3] it was 0.09; in experiment [5], 1.49; in experiment [6], -0.0421; in experiment [7], -0.423. In addition, the composite z-score in [8] is 0.135; in [9], 0.335; in experiment [10] it was 0.706; in [11], 0.692; in experiment [13], -0.0632; in experiment [14], 0.0775. For the same compound, the composite z-score in [15] was 0.119; in [16], -0.206; in [17] it was 0.0796; in experiment [18], -0.333; in [19] it was 0.416; in [20], 0.113. Also, the z-score was 0.0385 (inactive) in [4] and -0.779 in experiment [12].

Take `CN(C)CCCNC(=O)[C@@H]1c2ccccc2C(=O)N(Cc2cc(F)cc(C(F)(F)F)c2)[C@H]1c1ccc(CO)cc1`: the composite z-score in experiment [1] is 1.75; in experiment [2] it was -0.132; in experiment [3], 0.17; in experiment [5], 0.159; in [6] it was 0.922; in experiment [7], 0.368. The composite z-score in [8] is -1.1; in experiment [9], 0.0959; in [10] it was -0.217; in experiment [11], 0.7; in [13], 0.643; in [14], 0.509. In addition, the composite z-score in experiment [15] is 0.0028; in experiment [16], -0.103; in experiment [17], -0.0904; in experiment [18] it was 1.39; in experiment [19], 0.886; in [20], -0.0234. Further, the z-score was -1 (inactive) in experiment [4] and -0.734 in [12].

As for `C=CCC(OC(C)=O)[C@@H]1[C@@H](N(Cc2cc3ccccc3o2)C(=O)Cc2ccc(F)cc2)c2cc(OCCCO)ccc2N1C(=O)Cc1ccc(OC)cc1` (stereo not given in full), the composite z-score in [1] is -0.144; in experiment [2] it was -0.361; in [3] it was 0.102; in experiment [5], 0.0509; in experiment [6] it was -1.17; in [7], -0.239. The composite z-score in experiment [8] was -0.0882; in [9] it was -0.191; in experiment [10] it was 0.772; in [11], -1.07; in experiment [13], -0.0691; in experiment [14], -0.481. The composite z-score was -0.435 in experiment [15]; -0.236 in [16]; 0.14 in [17]; 0.0234 in experiment [18]; 0.158 in [19]; 0.286 in [20]. Further, the z-score is -0.844 (inactive) in [4] and -1.14 in experiment [12].

As to `C[C@@H]1C=CCC(=O)OC[C@H](C)C(=O)OC[C@H]2O[C@H]1C=C[C@H]2O`, the composite z-score in experiment [1] is 0.128; in experiment [2], -0.439; in experiment [3], -0.833; in experiment [5], 0.678; in experiment [6], 0.387; in experiment [7], 0.339. The composite z-score in experiment [8] was 0.808; in [9], 0.545; in experiment [10], -0.181; in experiment [11], 0.0717; in [13], 0.71; in experiment [14], -0.239. For the same compound, the composite z-score in experiment [15] was -1.16; in experiment [16] it was -0.228; in [17], -0.0793; in [18] it was -0.278; in experiment [19], -0.0644; in [20] it was -0.108. In addition, the figures for the z-score in experiment [4] and in experiment [12] were 1.17 (inactive) and -2.33, respectively.

Turning to `CCCC[C@@H]1C[C@H]1[C@@H](NS(=O)(=O)c1cccc2cccnc12)c1ccc(-c2ccccc2)cc1`, the composite z-score is -0.383 in [1]; 0.583 in experiment [2]; 1.09 in experiment [3]; 0.0068 in experiment [5]; -0.356 in [6]; -1.26 in experiment [7]. The composite z-score is -0.417 in [8]; -0.475 in experiment [9]; 0.76 in experiment [10]; 0.97 in experiment [11]; -0.732 in experiment [13]; 0.691 in experiment [14]. Also, the composite z-score in [15] was 1.23; in experiment [16], 0.138; in experiment [17], -0.01; in experiment [18] it was 1.31; in [19], 0.0258; in [20] it was 0.231. The results for the z-score in experiment [4] and in [12] were 1.19 (inactive) and -0.122, respectively.

(Values after PubChem BioAssay.)
